The values that follow come from the supplement of paper PMC12808144.

In the first experiment the test system is Mel-DCC-11-R. Kind of experiment: cell viability relative to DMSO control (fraction of DMSO control); higher = less cytotoxic, active = 0.8 or less. As to conditions: 1 µM; 120 h; vemurafenib co-treatment 0 µM. On the procedure:
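Same 315-drug TargetMol library at 1 µM in duplicate, 120 h, ATPlite luminescence normalised to DMSO controls, on the vemurafenib-resistant subline Mel-DCC-11-R cultured alone or with 8 µM vemurafenib co-treatment (Mel-DCC-11-R + V).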
Turning to `C=CC(=O)Nc1cc(Nc2nccc(-c3cn(C)c4ccccc34)n2)c(OC)cc1N(C)CCN(C)C.CS(=O)(=O)O` [Osimertinib mesylate], the cell viability was 1.21 (inactive).
Take `Nc1ccccc1NC(=O)c1ccc(CNC(=O)OCc2cccnc2)cc1` [Entinostat]: the cell viability was 0.989 (inactive).
For the molecule `COc1ccc(/C=C\c2cc(OC)c(OC)c(OC)c2)cc1OP(=O)([O-])[O-].[Na+].[Na+]` [Fosbretabulin Disodium], the cell viability is 0.57 (active).
On the same count and under the same terms, to `C#Cc1cccc(Nc2ncnc3cc(OCCOC)c(OCCOC)cc23)c1` [Erlotinib] belongs 1.03 (inactive); to `CN(Cc1cnc2nc(N)nc(N)c2n1)c1ccc(C(=O)N[C@@H](CCC(=O)O)C(=O)O)cc1` [Methotrexate], 0.993 (inactive); to `CN1[C@@H]2CCC[C@H]1C[C@@H](NC(=O)c1nn(C)c3ccccc13)C2.Cl` [Granisetron hydrochloride], 0.924 (inactive).
On the same count and under the same terms, to `O=C([O-])CCCc1ccccc1.[Na+]` [Sodium Phenylbutyrate] belongs 1 (inactive).
Regarding `CC(C)C[C@H](NC(=O)[C@H](Cc1ccccc1)NC(=O)c1cnccn1)B(O)O` [Bortezomib], the cell viability was 0.0464 (active).
For `Nc1nc(=O)c2c([nH]1)NC[C@H](CNc1ccc(C(=O)N[C@@H](CCC(=O)[O-])C(=O)[O-])cc1)N2C=O.[Ca+2]` [Calcium Levofolinate], the cell viability was 1.8 (inactive).
Still for that read-out and setting: with `O=C(O)C1CSCN1` (stereo not given) [Thioproline] the figure was 0.893 (inactive); with `O=c1[nH]c(=O)n([C@H]2C[C@H](O)[C@@H](CO)O2)cc1F` [Floxuridine], 1.24 (inactive).
Same read-out and setting: with `CCc1c2c(nc3ccc(OC(=O)N4CCC(N5CCCCC5)CC4)cc13)-c1cc3c(c(=O)n1C2)COC(=O)[C@]3(O)CC.Cl.O.O.O` [Irinotecan hydrochloride trihydrate] the figure was 1.32 (inactive).
As to `O=NN(CCCl)C(=O)NC1CCCCC1` [Lomustine], the cell viability was 0.985 (inactive).
The same measure, in the same setting: to `CC(=O)O[C@@]12CO[C@@H]1C[C@H](O)[C@@]1(C)C(=O)[C@H](O)C3=C(C)[C@@H](OC(=O)[C@H](O)[C@@H](NC(=O)OC(C)(C)C)c4ccccc4)C[C@@](O)([C@@H](OC(=O)c4ccccc4)[C@H]21)C3(C)C` [Docetaxel] belongs 1.07 (inactive); to `NC(=O)c1cccc2cn(-c3ccc([C@@H]4CCCNC4)cc3)nc12` [Niraparib], 1.06 (inactive).
On the same count and under the same terms, to `C[C@]12CC[C@@H]3c4ccc(O)cc4C[C@@H](CCCCCCCCCS(=O)CCCC(F)(F)C(F)(F)F)[C@H]3[C@@H]1CC[C@@H]2O` (stereo not given in full) [Fulvestrant] belongs 0.987 (inactive); to `COc1cc([C@H]2Oc3cc([C@H]4Oc5cc(O)cc(O)c5C(=O)[C@@H]4O)ccc3O[C@@H]2CO)ccc1O` [Silibinin], 0.799 (active).
Same read-out and setting: with `CC1CCC(C(C)C)C(O)C1` (racemic) [DL-Menthol] the figure was 1.07 (inactive).
For the molecule `CNC(=O)c1c(C)oc2cc(Oc3ncnc4cc(OC)c(OC)cc34)ccc12` [Fruquintinib], the cell viability was 1.09 (inactive).
Still for that read-out and setting: to `CC(=O)O[C@H]1C(=O)[C@]2(C)[C@@H](O)C[C@H]3OC[C@@]3(OC(C)=O)[C@@H]2[C@@H](OC(=O)c2ccccc2)[C@]2(O)C[C@H](OC(=O)[C@H](O)[C@@H](NC(=O)c3ccccc3)c3ccccc3)C(C)=C1C2(C)C` [Paclitaxel] belongs 1.06 (inactive).

Still in this experiment, the particulars now being: 1 µM; 120 h; vemurafenib co-treatment 8 µM.
Consider `C=CC(=O)Nc1cc(Nc2nccc(-c3cn(C)c4ccccc34)n2)c(OC)cc1N(C)CCN(C)C.CS(=O)(=O)O` [Osimertinib mesylate], for which the cell viability was 0.744 (active).
Take `Nc1ccccc1NC(=O)c1ccc(CNC(=O)OCc2cccnc2)cc1` [Entinostat]: the cell viability was 1.01 (inactive).
Consider `COc1ccc(/C=C\c2cc(OC)c(OC)c(OC)c2)cc1OP(=O)([O-])[O-].[Na+].[Na+]` [Fosbretabulin Disodium], for which the cell viability is 0.421 (active).
Turning to `C#Cc1cccc(Nc2ncnc3cc(OCCOC)c(OCCOC)cc23)c1` [Erlotinib], the cell viability is 0.732 (active).
Still for that read-out and setting: with `CN(Cc1cnc2nc(N)nc(N)c2n1)c1ccc(C(=O)N[C@@H](CCC(=O)O)C(=O)O)cc1` [Methotrexate] the figure was 1.14 (inactive).
The same measure, in the same setting: with `CN1[C@@H]2CCC[C@H]1C[C@@H](NC(=O)c1nn(C)c3ccccc13)C2.Cl` [Granisetron hydrochloride] the figure was 1.07 (inactive); with `O=C([O-])CCCc1ccccc1.[Na+]` [Sodium Phenylbutyrate], 1.07 (inactive).
The same measure, in the same setting: with `CC(C)C[C@H](NC(=O)[C@H](Cc1ccccc1)NC(=O)c1cnccn1)B(O)O` [Bortezomib] the figure was 0.048 (active); with `Nc1nc(=O)c2c([nH]1)NC[C@H](CNc1ccc(C(=O)N[C@@H](CCC(=O)[O-])C(=O)[O-])cc1)N2C=O.[Ca+2]` [Calcium Levofolinate], 1.27 (inactive); with `O=C(O)C1CSCN1` (stereo not given) [Thioproline], 1.08 (inactive).
`O=c1[nH]c(=O)n([C@H]2C[C@H](O)[C@@H](CO)O2)cc1F` [Floxuridine]: the cell viability is 1.07 (inactive).
Consider `CCc1c2c(nc3ccc(OC(=O)N4CCC(N5CCCCC5)CC4)cc13)-c1cc3c(c(=O)n1C2)COC(=O)[C@]3(O)CC.Cl.O.O.O` [Irinotecan hydrochloride trihydrate], for which the cell viability was 0.937 (inactive).
`O=NN(CCCl)C(=O)NC1CCCCC1` [Lomustine]: the cell viability was 1.11 (inactive).
The same measure, in the same setting: with `CC(=O)O[C@@]12CO[C@@H]1C[C@H](O)[C@@]1(C)C(=O)[C@H](O)C3=C(C)[C@@H](OC(=O)[C@H](O)[C@@H](NC(=O)OC(C)(C)C)c4ccccc4)C[C@@](O)([C@@H](OC(=O)c4ccccc4)[C@H]21)C3(C)C` [Docetaxel] the figure was 0.609 (active); with `NC(=O)c1cccc2cn(-c3ccc([C@@H]4CCCNC4)cc3)nc12` [Niraparib], 1.08 (inactive); with `C[C@]12CC[C@@H]3c4ccc(O)cc4C[C@@H](CCCCCCCCCS(=O)CCCC(F)(F)C(F)(F)F)[C@H]3[C@@H]1CC[C@@H]2O` (stereo not given in full) [Fulvestrant], 0.809 (inactive).
Still for that read-out and setting: to `COc1cc([C@H]2Oc3cc([C@H]4Oc5cc(O)cc(O)c5C(=O)[C@@H]4O)ccc3O[C@@H]2CO)ccc1O` [Silibinin] belongs 0.914 (inactive); to `CC1CCC(C(C)C)C(O)C1` (racemic) [DL-Menthol], 1.08 (inactive).
`CNC(=O)c1c(C)oc2cc(Oc3ncnc4cc(OC)c(OC)cc34)ccc12` [Fruquintinib]: the cell viability is 1.05 (inactive).
Regarding `CC(=O)O[C@H]1C(=O)[C@]2(C)[C@@H](O)C[C@H]3OC[C@@]3(OC(C)=O)[C@@H]2[C@@H](OC(=O)c2ccccc2)[C@]2(O)C[C@H](OC(=O)[C@H](O)[C@@H](NC(=O)c3ccccc3)c3ccccc3)C(C)=C1C2(C)C` [Paclitaxel], the cell viability is 0.526 (active).
